# Measured values: PMC5540273 (PLoS ONE, 2017)
# Experiments:
# Details in all cases: concentration: 1 μM, replicates: in singlicate; n = 1
# [1] = test system: MAP3K4
# [2] = test system: MAP4K2
# [3] = test system: MAP4K3
# [4] = test system: MAP4K4
# [5] = test system: MAP4K5
# [6] = test system: MAPKAPK2
# [7] = test system: MAPKAPK5
# [8] = test system: MARK1
# [9] = test system: MARK2
# [10] = test system: MARK3
# 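Also: KINOMEscan kinase panel screen.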
SMILES,%Inh [1],%Inh [2],%Inh [3],%Inh [4],%Inh [5],%Inh [6],%Inh [7],%Inh [8],%Inh [9],%Inh [10]
CCc1nc(-c2cccc(C)c2)c(-c2ccncc2)s1,0%,0%,0%,17%,0%,0%,0%,0%,11%,0%
CCC(=O)c1c(-c2ccccc2)c2cc(Cl)ccc2c(=O)n1Cc1ccc(C(=O)O)cc1,0%,12%,0%,0%,0%,0%,17%,0%,3%,0%
COc1cc2ncn(-c3cc(OCc4ccncc4Br)c(C(N)=O)s3)c2cc1OC [GW854278],17%,11%,0%,0%,20%,0%,0%,8%,37%,0%
COC(=O)c1c(-c2ccccc2)c2cc(Br)ccc2c(=O)n1Cc1ccc(S(C)(=O)=O)cc1,9%,0%,0%,19%,0%,4%,2%,1%,0%,11%
CN1C(=O)C(Nc2ccccc2)=C(c2ccccc2)C1=O [SB-300079],0%,0%,0%,0%,0%,0%,0%,10%,0%,23%
COC(=O)c1c(-c2ccccc2)c2cc(C)ccc2c(=O)n1Cc1ccccc1,2%,0%,0%,0%,0%,24%,0%,0%,17%,0%
FC(F)(F)c1ccc(-c2ncn(CCCN3CCOCC3)c2-c2ccncc2)cc1 [SB-217780],7%,0%,0%,0%,0%,12%,22%,9%,0%,3%
COc1cc2ncn(-c3cc(OCCCc4ccccc4)c(C(N)=O)s3)c2cc1OC [GSK205189],16%,0%,0%,14%,39%,7%,0%,0%,0%,0%
Cc1nn2c(=O)cc(N3CCOCC3)nc2n1Cc1cccc(Cl)c1Cl [GSK2342769],7%,0%,0%,0%,0%,15%,0%,0%,0%,0%
COC(=O)c1c(-c2ccccc2)c2cc(Br)ccc2c(=O)n1Cc1ccc(NC(=O)CCC(=O)O)cc1,38%,0%,0%,0%,0%,16%,4%,7%,6%,0%
Cc1nnc(-c2ccc(C)c(-c3ccc(C(=O)O)cc3)c2)o1 [GW608005],8%,0%,0%,10%,0%,1%,0%,4%,0%,0%
Nc1nc(-c2ccccc2F)c(-c2ccnc3ccccc23)s1 [GW560459],1%,0%,0%,11%,0%,9%,0%,0%,0%,4%
CCS(=O)c1ccc(-c2coc3ccc(-c4nnc(C)o4)cc23)cc1 (stereo not shown),0%,0%,0%,5%,4%,0%,7%,4%,8%,17%
CCC(=O)c1c(-c2ccccc2)c2cc(Cl)ccc2c(=O)n1Cc1cc(S(C)(=O)=O)n(CC(N)=O)n1,0%,0%,0%,0%,0%,0%,0%,0%,0%,6%
COc1cccc(C2=C(N(C)c3ccccc3)C(=O)NC2=O)c1 [SB-334865],12%,0%,0%,0%,0%,17%,0%,0%,0%,0%
COc1ccc(-c2cc3c(C)nc(N)nc3n([C@H]3CC[C@H](O)CC3)c2=O)cn1,0%,0%,3%,0%,0%,0%,0%,0%,0%,0%
Cn1c(=O)c(F)c(Nc2ccc(I)cc2F)c2c(=O)n(OC[C@H](O)CO)cnc21,27%,0%,0%,0%,5%,0%,0%,0%,0%,7%
O=C(NCc1cccs1)c1cc(C(=O)c2c(Cl)cccc2Cl)c[nH]1 [GW823670],0%,0%,0%,0%,3%,0%,0%,0%,0%,50%
CCCNC(=O)Nc1ccc(Oc2ncnc3ccn(C)c23)cc1,6%,7%,0%,0%,0%,7%,0%,6%,6%,0%
CCn1c(-c2nonc2N)nc2ccccc21 [SB-693162/GW549034],0%,4%,0%,0%,0%,0%,33%,0%,25%,0%
COc1cc(Nc2ccnc3ccc(C(F)(F)F)cc23)cc(OC)c1OC [GW577382],7%,1%,0%,15%,4%,0%,0%,8%,0%,0%
O=C(Nc1n[nH]c2nc(-c3ccccc3)c(Br)cc12)C1CC1 [SB-708998],0%,1%,0%,17%,13%,0%,0%,0%,0%,0%
OCCCNc1nccc(-c2c(-c3cccc(C(F)(F)F)c3)nn3cc(C(F)(F)F)ccc23)n1 [GW630813],4%,0%,0%,6%,2%,7%,0%,0%,0%,0%
COc1ccc(Nc2nccc(N3CCC(NS(=O)(=O)c4ccc(NC(C)=O)cc4)C3)n2)cc1 (stereo not shown) [GSK1379729],13%,2%,11%,21%,15%,49%,1%,0%,0%,0%

SMILES,%Inh [1],%Inh [2],%Inh [3],%Inh [4],%Inh [5],%Inh [6],%Inh [7],%Inh [8],%Inh [9],%Inh [10]
Nc1ncnc2c1ncn2-c1cccc2ccccc12 [SKF-97184],2%,0%,0%,0%,0%,0%,0%,23%,0%,52%
Nc1n[nH]c2nnc(-c3ccccc3)c(-c3ccccc3)c12 [GW554060],0%,0%,0%,0%,0%,22%,0%,0%,0%,0%
CCC(=O)c1c(-c2ccccc2)c2cc(Cl)ccc2c(=O)n1Cc1cc(S(C)(=O)=O)n(CC(F)F)n1,9%,0%,0%,0%,0%,0%,5%,0%,1%,0%
COc1cc2ncn(-c3cc(OCc4ccncc4)c(C(N)=O)s3)c2cc1OC [GSK336313],0%,0%,0%,0%,3%,5%,0%,0%,0%,0%
O=C(NCCNc1ccnc(Nc2ccc(F)cc2)n1)Nc1ccc2c(c1)OCO2 [GSK1379882],24%,0%,0%,0%,0%,0%,0%,0%,0%,0%
Cc1cccc(-c2nc(Nc3ccc4c(cnn4C)c3)c3ccccc3n2)n1 [GW876731],10%,0%,0%,0%,0%,0%,0%,12%,0%,34%
CCC(=O)c1c(-c2ccccc2)c2cc(Cl)ccc2c(=O)n1Cc1cc(S(C)(=O)=O)n(CCC(C)(C)O)n1,14%,0%,0%,0%,18%,23%,20%,0%,15%,18%
COc1cc2nccc(Nc3ccc(OCc4ccc(NC(C)=O)cc4)cc3)c2cc1OC.Cl [GW440135],37%,1%,0%,0%,0%,28%,0%,0%,0%,0%
COc1cccc(-n2cnc3c(N)ncnc32)c1 [SKF-97416],31%,33%,0%,0%,0%,0%,1%,0%,13%,37%
Cc1nc(N(C)[C@H]2CN(C(=O)CC#N)CC[C@H]2C)c2cc[nH]c2n1,12%,1%,0%,0%,0%,0%,10%,9%,0%,0%
COc1cccc(C2=C(Nc3cccc(C(=O)O)c3)C(=O)NC2=O)c1 [SB-390770],20%,0%,11%,12%,15%,6%,0%,15%,0%,0%
COc1cc(Nc2nccc(N3CCC(NC(=O)C4COc5ccccc5O4)C3)n2)cc(OC)c1OC (stereo not shown) [GSK1379761],22%,0%,2%,6%,0%,0%,0%,0%,0%,0%
O=C1NC(=O)C(c2ccccc2)=C1Nc1cccc(O)c1 [SB-390534],24%,26%,0%,1%,0%,27%,20%,3%,9%,22%
Nc1n[nH]c2ncc(-c3ccccc3)cc12 [SB-517081],3%,0%,0%,0%,0%,19%,0%,0%,0%,0%
CN(C)c1cc(-c2ccc3c(N)n[nH]c3c2)nc(N)n1 [GSK2219329],0%,0%,0%,9%,7%,0%,0%,0%,0%,0%
COc1cc(Nc2nccc(N3CCC(NC(=O)C(C)c4ccc(Cl)cc4)C3)n2)cc(OC)c1OC (stereo not shown) [GSK1379757],0%,0%,0%,8%,5%,14%,0%,0%,0%,0%
Cl.NS(=O)(=O)c1cccc(Nc2cc(-c3ccc(F)cc3)n[nH]2)c1 [GW824645],1%,0%,0%,0%,0%,0%,0%,0%,19%,14%
Cl.c1ccc(Cn2cnc3cc(Nc4ncnc5ccccc45)ccc32)cc1 [GW272142],0%,0%,0%,0%,0%,15%,0%,0%,0%,0%
CN1C(=O)C(Nc2cc(Cl)c(O)c(Cl)c2)=C(c2ccc(Cl)cc2)C1=O [SB-404321],0%,0%,0%,0%,0%,89%,0%,0%,10%,0%
CC(C)(C)c1ccc(C(=O)Nc2cn3cc(-c4ccccc4)ccc3n2)cc1,7%,0%,33%,5%,0%,12%,0%,0%,19%,0%
O=c1cc(N2CCOCC2)nc2n(Cc3ccc(F)c(Cl)c3)ccn12 [GSK2297099],25%,0%,0%,0%,0%,2%,0%,0%,0%,0%
C[C@@H]1CC[C@H](C(=O)NC2CCCCC2)CN1c1cc(-c2ccc3c(N)n[nH]c3c2)nc(N)n1 [GSK2291363],28%,0%,0%,7%,0%,0%,0%,3%,3%,0%
COc1cc2ncn(-c3cc(OCc4ccc(S(C)(=O)=O)cc4)c(C(N)=O)s3)c2cc1OC [GW869979],0%,26%,0%,0%,0%,0%,31%,0%,10%,0%
Fc1cccc(CSc2nnc(-c3ccc4c(c3)CCO4)o2)c1,0%,8%,0%,0%,0%,25%,16%,0%,20%,5%

SMILES,%Inh [1],%Inh [2],%Inh [3],%Inh [4],%Inh [5],%Inh [6],%Inh [7],%Inh [8],%Inh [9],%Inh [10]
Cc1c(Cn2c(C)nn3c(=O)cc(N4CCO[C@H](C)C4)nc23)cccc1C(F)(F)F [GSK2373690],43%,0%,0%,3%,0%,23%,0%,0%,0%,0%
COc1cc(OC)cc(-c2cc3cnc(N)nc3nc2NC(=O)NC(C)(C)C)c1,32%,0%,0%,0%,0%,0%,0%,0%,8%,0%
Nc1nc(N)c2nc(-c3ccccc3)[nH]c2n1 [SKF-12778],26%,26%,0%,26%,21%,13%,5%,1%,0%,0%
O=C(Nc1n[nH]c2cc(-c3ccccc3F)ccc12)C1CC1 [SB-733371],29%,16%,0%,43%,18%,0%,10%,0%,29%,0%
CCn1c(-c2ccoc2)nc2cnccc21 [SB-733887],0%,0%,0%,11%,5%,16%,0%,0%,0%,3%
Cc1cccc(-c2cc(-c3c[nH]nc3-c3ccccn3)ccn2)c1 [GW679395],13%,0%,0%,0%,0%,17%,0%,0%,0%,0%
COc1ccc(-c2cc3c(C)nc(N)nc3n([C@H]3CC[C@H](OCCO)CC3)c2=O)cn1,4%,0%,30%,0%,0%,0%,0%,0%,1%,0%
Cc1ccccc1COc1cc(-n2cnc3cc(Cl)ccc32)sc1C(N)=O [GW813349],20%,0%,0%,12%,20%,0%,0%,0%,0%,14%
Nc1ncnc2c1ncn2-c1ccc(Cl)cc1 [AH2635],0%,0%,0%,12%,0%,10%,0%,0%,0%,3%
COc1ccc(-n2cnc3c(N)ncnc32)cc1 [SKF-97236],0%,22%,0%,17%,19%,15%,0%,15%,0%,0%
CCC(=O)c1c(-c2ccccc2)c2cc(Cl)ccc2c(=O)n1Cc1cc(C(=O)NC2CC2)n(C)n1,23%,0%,30%,0%,0%,8%,0%,13%,0%,0%
Cc1ccc(Oc2ccc(Nc3ncnc4cc[nH]c34)cc2C)cn1,6%,0%,0%,0%,0%,0%,30%,20%,4%,3%
Cc1nnc(-c2ccc3ncn(-c4ccc(S(C)=O)cc4)c3c2)o1 (stereo not shown),16%,100%,0%,0%,0%,11%,0%,0%,0%,2%
Cc1ccc(-c2ccc3c(ccc4sc5c(c43)NC[C@@H](C)N=C5N(C)C)n2)cn1,0%,0%,0%,0%,0%,0%,0%,0%,5%,0%
CCCC(=O)Nc1n[nH]c2ncc(-c3cccc4ccccc34)cc12 [SB-642057],34%,0%,12%,8%,7%,8%,0%,2%,0%,0%
CCS(=O)(=O)c1ccc(OC)c(Nc2ncc(-c3ccc(F)cc3)o2)c1.Cl [GW591947],22%,0%,0%,5%,0%,1%,0%,0%,0%,0%
Nc1nccc2scc(-c3ccc4c(c3)CCN4C(=O)Cc3ccccc3)c12 [GSK2576924],10%,6%,17%,24%,48%,6%,0%,0%,1%,1%
Cc1cc(Nc2nc(-c3cccc(C)n3)nc3ccccc23)ccn1 [GW872411],0%,0%,12%,0%,0%,0%,0%,21%,13%,22%
Nc1ncnc2c1ncn2-c1cccc(F)c1 [SKF-97560],16%,38%,0%,0%,0%,0%,39%,0%,0%,0%
O=C(Nc1n[nH]c2nc(-c3ccccc3)c(Cl)cc12)C1CC1 [SB-734909],5%,0%,15%,1%,9%,22%,0%,30%,0%,0%
COc1cc2nccc(Nc3cccc(Oc4ccccc4)c3)c2cc1OC.Cl [GW284543],0%,0%,0%,0%,0%,15%,0%,0%,8%,31%
O=C(Nc1ccc2c(c1)OCO2)NC1CCN(c2ccnc(NCc3ccc(F)cc3)n2)CC1 [GSK1379859],0%,0%,0%,3%,0%,13%,0%,8%,0%,0%
